Measurements published in PubChem BioAssay.
Some of the results follow. Activity calls are given as the source filed them.

Tests used:
[1] = biological target: Inward rectifier potassium channel 2 (Mus musculus) (UniProt P35561); assay: mouse Kir2.1 channel blockers, retest, confirmation, cell-based, FluxOR thallium flux, duplicate (AID 2032;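 active = Primary-screen hit whose thallium flux fell at least 3 control SD below untreated wells in both duplicates, with normal baseline fluorescence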); settings: Kir2.1-expressing cells, FluxOR thallium flux fluorescence, at 10 µM; active compounds read low
Sequence of Inward rectifier potassium channel 2 (Mus musculus) (P35561 whole entry, looked up): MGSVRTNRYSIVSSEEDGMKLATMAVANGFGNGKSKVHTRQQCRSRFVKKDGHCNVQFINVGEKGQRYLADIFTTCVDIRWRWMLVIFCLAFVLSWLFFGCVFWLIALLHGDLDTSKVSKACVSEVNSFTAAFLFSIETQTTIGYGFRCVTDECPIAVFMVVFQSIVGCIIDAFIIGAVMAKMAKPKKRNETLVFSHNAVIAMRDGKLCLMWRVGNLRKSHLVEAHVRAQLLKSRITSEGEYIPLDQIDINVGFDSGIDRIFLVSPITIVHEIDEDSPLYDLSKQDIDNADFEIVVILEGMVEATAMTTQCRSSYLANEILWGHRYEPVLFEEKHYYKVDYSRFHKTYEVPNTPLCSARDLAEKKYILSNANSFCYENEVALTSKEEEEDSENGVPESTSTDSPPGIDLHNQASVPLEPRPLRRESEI

[2] = nonspecific thallium flux effects in parental HEK293 cells, confirmation, counter-screen for Kir2.1 inhibitor project, cell-based, FluxOR thallium flux, duplicate, single concentration (AID 2105;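 active = dye signal at least 3 control SD above or below untreated wells in both duplicates, raw fluorescence within 3, either direction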;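 for FluxOR signal as % of negative control (100 = no effect): percent is based on the flux ratio of peak minus minimum fluorescence over baseline F0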); settings: FluxOR thallium flux fluorescence, at 10 µM; 0% = unstimulated blank wells
[3] = nonspecific thallium flux increase in parental CHO-K1, confirmation, counter-screen for KCNQ2 potentiator project, cell-based, FluxOR thallium flux, duplicate (AID 2282;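 active = signal rise of at least 3 SD above the untreated control mean, in both duplicate wells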;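 note: counter screen of KCNQ2 potentiator hits so any rise reflects channel-independent effects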); settings: parental CHO-K1 cells, FluxOR thallium flux fluorescence; at 10 µM; active compounds read high; zero = vehicle mean+3SD, 100% = vehicle-minus-blank window
[4] = biological target: Potassium voltage-gated channel subfamily KQT member 1 (Homo sapiens) (UniProt P51787); assay: human KCNQ1 channel potentiation off-target, confirmation, selectivity assay for KCNQ2 potentiator project, cell-based, CHO, FluxOR thallium flux (AID 2283;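 active = fluorescence ratio rise of at least 3 SD of vehicle wells above their mean, in both replicate wells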;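 note: 0% = vehicle mean plus 3 SD and 100% = vehicle minus unstimulated blank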); settings: CHO KCNQ1 stable, FluxOR thallium flux fluorescence; at 10 µM; active compounds read high; beyond 3SD, as % of vehicle-control signal
Sequence of Potassium voltage-gated channel subfamily KQT member 1 (Homo sapiens) (P51787 whole entry, looked up): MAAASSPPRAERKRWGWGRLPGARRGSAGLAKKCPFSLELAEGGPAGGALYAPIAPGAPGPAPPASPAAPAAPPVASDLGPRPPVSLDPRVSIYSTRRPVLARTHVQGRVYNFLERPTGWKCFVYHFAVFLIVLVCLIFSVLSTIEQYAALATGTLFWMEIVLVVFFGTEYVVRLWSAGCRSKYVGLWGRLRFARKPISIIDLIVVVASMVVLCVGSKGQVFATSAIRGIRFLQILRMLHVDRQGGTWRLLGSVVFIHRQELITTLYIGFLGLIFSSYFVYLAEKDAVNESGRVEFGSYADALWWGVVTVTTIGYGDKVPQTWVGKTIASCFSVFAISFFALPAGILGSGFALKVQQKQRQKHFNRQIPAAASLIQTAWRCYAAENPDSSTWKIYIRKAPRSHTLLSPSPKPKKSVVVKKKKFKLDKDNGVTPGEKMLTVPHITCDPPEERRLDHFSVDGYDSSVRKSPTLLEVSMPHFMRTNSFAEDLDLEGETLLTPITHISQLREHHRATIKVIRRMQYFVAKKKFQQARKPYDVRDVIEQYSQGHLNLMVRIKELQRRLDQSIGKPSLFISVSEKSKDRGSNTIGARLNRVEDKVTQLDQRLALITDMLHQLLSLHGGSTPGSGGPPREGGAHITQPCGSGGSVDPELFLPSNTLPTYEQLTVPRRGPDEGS

[5] = biological target: Potassium voltage-gated channel subfamily KQT member 2 (Rattus norvegicus) (UniProt O88943); assay: rat KCNQ2 channel potentiators, confirmation, cell-based, CHO, FluxOR thallium flux, duplicate (AID 2287); settings: CHO-KCNQ2 cells, FluxOR thallium flux fluorescence; at 10 µM; active compounds read high;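 note: peak minus minimum thallium fluorescence divided by baseline after K/Tl stimulus; 0% = vehicle mean plus 3 SD and 100% = vehicle minus unstimulated blank difference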
[6] = biological target: Inward rectifier potassium channel 2 (Mus musculus) (UniProt P35561); assay: PubChem AID 2345; settings: HEK293 Kir2.1, FluxOR thallium flux fluorescence; at 10 µM; active compounds read high;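 note: 0% = vehicle mean plus 3 SD and 100% = vehicle minus no-stimulus blank window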
[7] = biological target: Potassium voltage-gated channel subfamily KQT member 2 (Rattus norvegicus) (UniProt O88943); assay: potentiators of retigabine-insensitive KCNQ2 W236L, mechanism study for KCNQ2 potentiator project, cell-based, rat KCNQ2 W236L, CHO, automated patch clamp (AID 2558;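 active = current increase at least 3 SD of the untreated controls above them in both duplicate recordings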); settings: at 25 µM; outcome: automated patch clamp current
[8] = thallium flux activation in parental CHO cells, counter-screen for KCNQ1 potentiator project (AID 493006;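 active = duplicate-averaged activation above buffer control mean plus 5 SD of those controls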;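 for activation: fluorescence ratio of max minus min over baseline after K+ and Tl+ depolarization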); settings: parental CHO-K1 cells, FluxOR thallium flux, at 10 µM; active compounds read high
[9] = biological target: Potassium voltage-gated channel subfamily KQT member 1 (Homo sapiens) (UniProt P51787); assay: KCNQ1 potassium channel potentiators, confirmation, FluxOR thallium flux, CHO cells, duplicates (AID 493007;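 active = potentiation averaged over duplicate wells exceeding buffer-only control mean by more than 3 SD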;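 for outcome: cells depolarized by a potassium plus thallium sulfate stimulus after compound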;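 for potentiation: 0% = buffer-only wells and 100% = R-L3 activator control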); settings: KCNQ1 cell line, FluxOR thallium flux fluorescence, at 10 µM; active compounds read high, % of reference activator effect, buffer zero
[10] = biological target: Potassium voltage-gated channel subfamily KQT member 2 (Rattus norvegicus) (UniProt O88943); assay: rat KCNQ2 channel potentiation, selectivity assay for KCNQ1 potentiator project, KCNQ2-CHO-K1 cells (AID 493009;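 active = mean duplicate potentiation above the buffer control mean plus 5 SD of buffer wells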;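 note: assay conditions were tuned for KCNQ1 rather than KCNQ2 modulators; signal is max minus min fluorescence divided by baseline after thallium stimulus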); settings: FluxOR thallium flux fluorescence, at 10 µM; active compounds read high, scaled: buffer 0, activator control 100
[11] = biological target: Potassium voltage-gated channel subfamily KQT member 1 (Homo sapiens) (UniProt P51787); assay: KCNQ1 channel current potentiators, confirmation, orthogonal assay for KCNQ1 potentiator project, IonWorks patch clamp, KCNQ1-CHO cells (AID 493184;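 active = current rise at least 3 SD above the untreated control mean in each of two repeat wells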); settings: automated patch clamp current, at 10 µM; active compounds read high
[12] = biological target: Potassium voltage-gated channel subfamily KQT member 1 (Homo sapiens) (UniProt P51787); assay: KCNQ1 potassium channel inhibitors, confirmation, cell-based, Tl flux, duplicate (AID 588353;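 active = primary screen active, with duplicate mean exceeding buffer control mean plus 3 SD of buffer wells, cut at about 28% in these data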;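 note: 0% = buffer control ratio and 100% = XE991 inhibitor control ratio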); settings: KCNQ1 cell line, FluxOR thallium flux fluorescence; at 10 µM; active compounds read high
[13] = thallium flux effects in parental CHO cells, counter-screen for KCNQ1 inhibitor project, cell-based, Tl flux (AID 588366;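 active = mean of duplicate thallium-flux fluorescence ratios in parental host cells more than 5 SD below the buffer control mean, cut at about 0.38 in these data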;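 note: ratio is peak minus minimum fluorescence divided by baseline fluorescence; actives read low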); settings: parental CHO-K1, FluxOR thallium flux fluorescence ratio; at 10 µM; active compounds read low; zero means no signal rise above baseline
[14] = biological target: Potassium voltage-gated channel subfamily KQT member 2 (Rattus norvegicus) (UniProt O88943); assay: KCNQ2 channel inhibition, selectivity assay for KCNQ1 inhibitor project, cell-based (AID 651746;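 active = mean percent inhibition of the KCNQ2 thallium signal more than 5 SD above the buffer-only control wells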;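 note: 0% = buffer control wells and 100% = XE-991 inhibitor control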); settings: KCNQ2 cells, FluxOR thallium flux fluorescence, at 10 µM; active compounds read high

CCn1c(O)c(N=NC2=NC(=O)CS2)c2cc(C)ccc21
inactive: outcome [1] | activity increase over 3SD of controls [3] -1.5% | activation over 3SD threshold [4] -22.6% | activity over 3SD threshold [6] -27.4% | outcome [7] | outcome [11]
active: FluxOR signal as % of negative control (100 = no effect) [2] 160% | potentiation, less the hit threshold [5] 0.3% | activation [8] 244% | potentiation [9] 112% | potentiation [10] 310%

CC(=O)N(C1=C(Cl)C(=O)c2ccccc2C1=O)c1ccc(C(=O)O)cc1
inactive: outcome [1] | outcome [2]
active: inhibition [12] 158% | fluorescence ratio (Tl flux) [13] 0.205 | inhibition [14] 124%

Cc1ccc(/C=N/NC(=O)c2cc3ccccc3cc2O)o1
inactive: outcome [1] | activation over 3SD threshold [4] -6.4% | activity over 3SD threshold [6] -20.1% | outcome [7] | outcome [11]
active: FluxOR signal as % of negative control (100 = no effect) [2] 414% | activity increase over 3SD of controls [3] 42.5% | potentiation, less the hit threshold [5] 69% | activation [8] 482% | potentiation [9] 140% | potentiation [10] 506%

CSc1nnc(NC(=O)c2nc(S(=O)(=O)Cc3ccc(C)cc3)ncc2Cl)s1
inactive: outcome [1] | outcome [2] | activity increase over 3SD of controls [3] -8.9% | activation over 3SD threshold [4] -21.2% | activity over 3SD threshold [6] -50.4%
active: potentiation, less the hit threshold [5] 67.6% | current increase over 3SD of negative controls (%), active compounds read high [7] 23.1%

CCn1c2ccccc2c2cc(NC(=O)CNC)ccc21
active: Tl flux remaining, % of negative control (active compounds read low) [1] 44% | potentiation, less the hit threshold [5] 1.9%
inactive: outcome [2] | activity increase over 3SD of controls [3] -6.1% | activation over 3SD threshold [4] -12.2% | activity over 3SD threshold [6] -90% | outcome [7] | outcome [8] | outcome [9] | outcome [10] | outcome [11]

CC(=O)NNC(=O)c1csc(Cc2c(Cl)sc3ccc(Cl)cc23)n1
inactive: activation over 3SD threshold [4] -5% | activity over 3SD threshold [6] -69.1%
active: activity increase over 3SD of controls [3] 26.3% | potentiation, less the hit threshold [5] 12.3% | current increase over 3SD of negative controls (%), active compounds read high [7] 1.62%

C/C(=N\NC(=O)c1ccoc1C)c1ccccc1O
inactive: outcome [1] | outcome [2] | activation over 3SD threshold [4] -7.3% | activity over 3SD threshold [6] -16.7% | outcome [7]
active: activity increase over 3SD of controls [3] 53.8% | potentiation, less the hit threshold [5] 52.9%
